Compound activity as filed in PubChem BioAssay.
Pf apPOL block: Pf-apPOL inhibitors, biochemical, fluorescence; Plasmodium falciparum apicoplast DNA polymerase (apPOL); Recombinant Pf-apPOL, molecular beacon fluorescence, 1.5 h; inhibition, % at 10 µM; 0.25% of 210,000 active; AID 1794808, 2022
mHTT CaM bind: mutant huntingtin-calmodulin interaction inhibitors – biochemical, AlphaScreen, primary screen; inhibition, % at 15 µM; P42858; AlphaScreen His-mHTT/GST-CaM binding, luminescence; 3.6% of 190,000 active
Each line names hits and unclear results; the compound was inactive in the other large screens; ! = repeats disagree. This is a sample that favours compounds with a hit; in the whole collection about 3.6% have one here. No stated cut-off is given here; in the data, active means inhibition above about 50%; inactive means the rest.

Oc1c(C=NCc2ccc(Cl)cc2Cl)[nH]c2ccc(Br)c(Cl)c12	mHTT CaM bind 58
CCNc1cc(N2CCCC(CCC(=O)Nc3ccc4c(c3)OCCO4)C2)ncn1 (stereo unspecified)	none
CSc1ccc(N2CC(c3nnc(NC(=O)c4c(F)cccc4F)o3)CC2=O)cc1 (stereo unspecified)	none
O=S(=O)(Cc1noc(-c2ccno2)n1)c1ccsc1	none (no result: mHTT CaM bind)
Cc1cccn2cc(C(=O)N3CCN(c4ccccc4)CC3)nc12	none
COc1ccccc1C1CC(c2ccccc2O)=NC2(CCN(C(C)C)CC2)N1 (stereo unspecified)	mHTT CaM bind 66
O=c1oc2c(-c3ccc(Cl)cc3)cc(O)cc2s1	mHTT CaM bind 80.0
CCCOc1ccc(C(=O)Nc2nnc(C3CC(=O)N(c4ccc(OCC)cc4)C3)o2)cc1 (stereo unspecified)	none
COc1cc(C2CC(=O)Nc3n[nH]c(-c4ccccc4)c32)cc(OC)c1OC (stereo unspecified)	mHTT CaM bind 100
COc1ccc(OCC(=O)N2CCc3c(c(C(=O)NCc4cccc(C)c4)nn3C)C2)cc1	mHTT CaM bind 70
Cc1cccc(C)c1NC1=NC(=S)N(c2cccc(O)c2)C12CCC(C(C)(C)C)CC2 (stereo unspecified)	mHTT CaM bind 56
Cn1nc(COc2cccc(F)c2)c2c1CCN(C(=O)Nc1cccc(Cl)c1)C2	none
O=C(c1cccs1)N1CCN(c2ccc([N+](=O)[O-])c(NCCc3ccccc3)c2)CC1	none
Cc1ccc(S(=O)(=O)OCCCCN2C(=O)CC3(CCCC3)CC2=O)cc1	none (no result: mHTT CaM bind)
Cc1[nH]c2c(c1C)C(=O)CC(C)(C)C2	mHTT CaM bind 68.0 (no result: Pf apPOL block)
COc1ccc(C2CC(=O)C3=C(C2)Nc2ccccc2NC3c2ccc(N(C)C)cc2)cc1OC (stereo unspecified)	mHTT CaM bind 52
Cc1cc(NCC(O)c2ccc([N+](=O)[O-])cc2)nc(-n2nc(C)cc2C)n1 (stereo unspecified)	mHTT CaM bind 97
N#Cc1ccccc1N=Cc1cc2c(cc1[N+](=O)[O-])OCO2	none
O=C1C2=C(Nc3ccccc3SC2c2ccc([N+](=O)[O-])cc2)c2ccccc21 (stereo unspecified)	mHTT CaM bind 66.0
COc1ccc(C2C=C(c3ccc(F)cc3)Nc3nnnn32)c(OC)c1 (stereo unspecified)	none
CCNC(=O)C1Cc2ccccc2N2CCN(c3cnccn3)CC12 (stereo unspecified)	none
COc1ccc(C2=C/C(=C\c3ccc(C)cc3)C(=O)O2)cc1	none
O=[N+]([O-])c1ccccc1CNc1ccc2c(c1)CCC2	mHTT CaM bind 94
CCCCC[C@@H](C)N1C[C@@H](COCc2ccccc2)Oc2cc(N3CC[C@H](N(C)C)C3)ccc2S1(=O)=O	mHTT CaM bind 100
COc1ccc(C2=CC(c3cc(OC)c(OC)c(OC)c3)n3ncnc3N2)cc1 (stereo unspecified)	none
O=C(NCc1ccccc1Cl)C1CCN(C(=O)Nc2cccs2)CC1	mHTT CaM bind 58.1
O=C1c2ccccc2NC(c2ccc(Cl)cc2Cl)N1O (stereo unspecified)	none
C#CCC1(CC#C)C(=O)OC(C)(C)OC1=O	none (no result: mHTT CaM bind)
COc1cccc(CNC(=O)c2cn3cc(Cl)ccc3n2)c1	none
COc1ccc(CC(=O)NCCNc2nc(C)cc(N(C)C)n2)cc1	none
CC(C)(C)c1ccccc1NC(=O)Cc1cccs1	none
CCC(C)NC(=O)c1cncc(-c2ccccc2Br)c1 (stereo unspecified)	none
O=C(C1=C(O)C(=O)N(CCN2CCOCC2)C1c1ccc([N+](=O)[O-])cc1)c1ccco1 (stereo unspecified)	none
O=C(NCc1cccc(C(F)(F)F)c1)C1CCCN(c2cnc3nccnc3c2)C1 (stereo unspecified)	none
O=C(COc1ccccc1)Nc1c2c(nn1-c1ccc(Cl)cc1)CS(=O)(=O)C2	none
Cc1ccc(-c2nnc(-c3ccc(N4CCC(C)CC4)nc3)o2)cc1	none
CCCNc1cc(N2CCCC(CCC(=O)Nc3ccc4c(c3)OCO4)C2)ncn1 (stereo unspecified)	mHTT CaM bind 51.3
COc1cc(OC)cc(C(=O)N2CCC3(CC2)CC(=O)c2ccccc2O3)c1	none
O=C(Nc1ccccc1)c1cc(S(=O)(=O)N2CCC(=O)C3CCCCC32)ccc1Cl (stereo unspecified)	none
CC(=O)Nc1ccc(-c2nc3ccc(NC(C)=O)cc3[nH]2)cc1	Pf apPOL block 81.4
CCCNC(=O)c1ccc2ncc3c(=O)n(-c4ccccc4)[nH]c3c2c1	none
Cc1nc2c(C(=O)NCc3ccccc3)cnn2c(C)c1Cc1cccc(Cl)c1	none
CSC1=N/C(=C\c2cc(Br)ccc2OCC(=O)O)C(=O)S1	mHTT CaM bind 68
CNc1nc(Nc2ccccc2F)nc2ccccc12	none
O=C(CSc1nc2ccccc2o1)Nc1ccccc1[N+](=O)[O-]	mHTT CaM bind 55.3
C=CCOc1ccc(/C=C2/C(=O)ON=C2C)cc1OC	mHTT CaM bind 87.0
C[C@@H](c1ccccc1)N1C[C@H](COCc2ccccc2)Oc2cc(N3CCC[C@H]3CO)ccc2S1(=O)=O	none
O=C(O)/C=C/c1cccc(N=Cc2ccc(N3CCOCC3)cc2)c1	none
CCCN1CCC(=O)N([C@H](CSc2ccccc2)c2ccccc2)CC1	none
COc1cccc(C(Nc2cc(C)ccn2)c2ccc3cccnc3c2O)c1 (stereo unspecified)	mHTT CaM bind 99
Cc1cccc(CNC(=O)c2nn(C)c3c2CN(C(=O)c2cccs2)CC3)c1	none
CCOc1ccc(-c2cc(=O)n(CC(=O)Nc3cc(C)on3)cn2)cc1	none
Cc1nc(C)c(-c2nnc(NC(=O)C3CC(=O)N(c4ccc(F)cc4)C3)o2)s1 (stereo unspecified)	mHTT CaM bind 97
O=C(Nc1c(-c2ccc(F)c(F)c2)nc2ccccn12)C1CC1	none
CC(=O)NCCc1csc(C2CCN(C(=O)c3ccc(C)cc3C)CC2)n1	none
c1coc(-c2nc3sc(-c4ccco4)nc3s2)c1	mHTT CaM bind 100
Cc1cc(C)cc(NC(=O)C2CC(=O)N(CCc3c[nH]c4ccc(Cl)cc34)C2)c1 (stereo unspecified)	mHTT CaM bind 100
O=C(Nc1ccc2oc(-c3ccccc3Cl)nc2c1)c1cncc(Br)c1	none
COc1ccc(C(=O)NCCc2nc3ccccc3n2CC(C)C)cc1OC	none
Cc1ccc(-c2nn(-c3ccccc3)cc2C2SCC(=O)N2Cc2ccccc2)o1 (stereo unspecified)	mHTT CaM bind 94
COc1cc(C2NC(=O)NC(C)=C2C(=O)Nc2ccc(F)c(F)c2)ccc1O (stereo unspecified)	none
Cc1ccc(C(=O)N2CC=C(C(=O)N(C)C)CC2)cc1C	none
CN(CC(=O)N1CCCC1)C(=O)C1CN(S(=O)(=O)c2cccnc2)CC12CCCCC2 (stereo unspecified)	none
Cc1cc(C)c(S(=O)(=O)N=C2C=C(Br)C(=O)c3ccccc32)cc1C	none
Cc1cc2c3c(c(Br)cc(S(=O)(=O)O)c3n1)C(=O)c1ccccc1-2	mHTT CaM bind 99.0
Cn1c(=N)n(CC(O)c2ccc(Cl)c(Cl)c2)c2ccccc21 (stereo unspecified)	none
COC(=O)c1cnc2nc(C)ccc2c1Nc1ccccc1	none
COc1ccc(OC)c(CN2CCc3nc(Nc4ccc(F)cc4)ncc3C2)c1	mHTT CaM bind 61
Cc1ccc2nc(Cl)cc(C)c2c1	none (no result: Pf apPOL block)
O=C(Cc1ccc(F)cc1)Nc1nnc(C2CC(=O)N(c3ccc(F)cc3)C2)o1 (stereo unspecified)	mHTT CaM bind 80
CC1=NN(C(=O)CCc2ccccc2)C(O)(c2ccc(Br)cc2)C1 (stereo unspecified)	mHTT CaM bind 54
Cc1nn(C)c(C)c1S(=O)(=O)NCc1ccc2c(c1)CCO2	none (no result: mHTT CaM bind)
CCCCN(C)CCCNC(=O)CN1C(=O)/C(=C/c2cccc(Cl)c2)Sc2ccccc21	mHTT CaM bind 98.0
c1ccc(C2Oc3ccccc3C3CC(c4cccs4)=NN32)cc1 (stereo unspecified)	none
Cc1cccc(Nc2nccc(C3CCCN(C(=O)C4CCCO4)C3)n2)c1 (stereo unspecified)	mHTT CaM bind 74
CC(C)C[C@@H](CSc1ccccc1)N1CCN(CCc2ccccc2)CCC1=O	mHTT CaM bind 88
COc1ccc(C2=COC3(CCCN(C(=O)c4ccc(F)cc4)C3)C2)cc1 (stereo unspecified)	none
